Assay results taken from PubChem BioAssay (Tox21).
“And” between values parts separate entries of the source, which are not always exact repeats. Equal values may be shown once. Inconclusive results are not listed. A structure can be active in one record and inactive in another. The source made the active and inactive calls. Calls come from the whole dose curve; as a rule, active = well fitted cell-killing curve with a large enough effect in the repeat runs; inconclusive = weak or mixed curves; inactive = no such curve, though single readings can be large or run the other way.

Assay: qHTS assay for identifying genotoxic compounds that show differential cytotoxicity against isogenic chicken DT40 cell lines with known DNA damage response pathways - Rad54/Ku70 mutant cell line (AID 743015); note: nearly all actives have a fitted effect of over 60% in size
Details: DT40 Rad54/Ku70 mutant viability, CellTiter-Glo, 40 h; series mostly up to 66.8 µM; activity change, negative = cytotoxicity: at the top concentration
% is set by controls: 0 for no effect and ±100 for the full control effect; potency is the fitted concentration of half-maximal effect.

| SMILES | activity change, negative = cytotoxicity | Potency |
| --- | --- | --- |
| Clc1c(Cl)c(Cl)c(Cl)c(Cl)c1Cl | -2.7% [at 8.55 µM] (inactive) | – |
| CCOP(=O)(OCC)Oc1nc(Cl)c(Cl)cc1Cl | – | 60.8 µM (active) |
| CN1C(=O)[C@@H](NC(=O)c2cc3ccccc3[nH]2)N=C(c2ccccc2)c2ccccc21 | – | 18.8 µM (active) |
| Oc1cc(Cl)cc(Cl)c1 | – | 61.8 µM (active) |
| Cc1c([N+](=O)[O-])cc2c(c1[N+](=O)[O-])C(C)(C)CC2(C)C | 0.628% (inactive) | – |
| CC(=O)[O-].CC(=O)[O-].CC(=O)[O-].[Sb+3] | -0.679% [at 8.55 µM] (inactive) | – |
| ClCBr | -0.419% [at 95.1 µM] (inactive) | – |
| O.O.O.O=C([O-])[C@H]([O-])[C@@H]([O-])C(=O)[O-].O=C([O-])[C@H]([O-])[C@@H]([O-])C(=O)[O-].[K+].[K+].[Sb+3].[Sb+3] | – | 3.46 µM (active) |
| Cc1ccn2nc(S(=O)(=O)Nc3c(F)cccc3F)nc2n1 | 14.8% (inactive) | – |
| CC(=O)O.CC(=O)O.CC(=O)O.CC(=O)O.CC(=O)O.CC(=O)O.CC(=O)O.O.O.[Cr].[Cr].[Cr] | 9.57% (inactive) | – |
| CCCC[N+]1(C)CCCC1 (tested in a mixture with another compound) | -0.812% [at 95.1 µM] (inactive) | – |
| CC(=O)[O][Sn]([c]1ccccc1)([c]1ccccc1)[c]1ccccc1 | – | 0.172 µM (active) |
| Nc1c(Cl)c(Cl)c(Cl)c(Cl)c1Cl | -13.5% (inactive) | – |
| Cc1cccc(Cc2cnc[nH]2)c1C | -16.1% (inactive) | – |
| CCCCC(CC)COC(=O)OOC(C)(C)C (centres undefined) | -10.1% (inactive) | – |
| CC(=O)[O-].CC(=O)[O-].CC(=O)[O-].[Cr+3] | – | 19.3 µM (active) |

| SMILES | activity change, negative = cytotoxicity | Potency |
| --- | --- | --- |
| OCC(Br)CBr (centres undefined) | 2.71% [at 95.1 µM] (inactive) | – |
| CCCN | -2.87% [at 95.1 µM] (inactive) | – |
| O=C1C[C@@H]2OCC=C3CN4CC[C@]56c7ccccc7N1[C@H]5[C@H]2[C@H]3C[C@H]46 | – | inactive and 29.8 µM (active) |
| Cc1ccc2cc3c(ccc4ccccc43)c3c2c1CC3 | 9.54% (inactive) | – |
| CCCCCON=O | 2.1% [at 95.1 µM] (inactive) | – |
| c1ccc(Nc2ccc(Nc3ccccc3)cc2)cc1 | – | 24.2 µM (active) |
| Oc1ccc2[nH]cc(CCCCN3CC=C(c4ccccc4)CC3)c2c1 | – | 7.5 µM (active) |
| CCCCn1cc[n+](C)c1 (tested in a mixture with another compound) | 1.13% (inactive) | – |
| O=[N+]([O-])c1cccc2cccc([N+](=O)[O-])c12 | – | 61.4 µM (active) |
| COP(=S)(OC)Oc1ccc([N+](=O)[O-])c(C)c1 | -25% (inactive) | – |
| CC(O)C(=O)[O][Hg][c]1ccccc1 (centres undefined) | – | 0.154 µM (active) |
| COP(=O)(OC)Oc1ccc([N+](=O)[O-])cc1 | -20% (inactive) | – |
| O=C(N[C@H]1N=C(c2ccccc2F)c2cccc3c2N(CC3)C1=O)c1cc2ccccc2[nH]1 | – | 29.8 µM (active) |
| CCC[CH2][Sn]([CH2]CCC)([O]C(C)=O)[O]C(C)=O | – | 30.9 µM (active) |
| c1ccc(N=NNc2ccccc2)cc1 | – | 63.3 µM (active) |

Assay: qHTS assay to identify small molecule antagonists of the androgen receptor (AR) signaling pathway - cell viability counter screen (AID 743033; note: nearly all actives have a fitted effect of over 45% in size)
Details: AR-bla HEK293 viability, CellTiter-Glo luminescence, 16 h; series mostly up to 58.5 µM; activity change, negative = cytotoxicity: at the top concentration

| SMILES | activity change, negative = cytotoxicity | Potency |
| --- | --- | --- |
| Clc1c(Cl)c(Cl)c(Cl)c(Cl)c1Cl | 3.9% [at 7.04 µM] (inactive) | – |
| O.O.O.O.O.O.O=S(=O)([O-])[O-].[Ni+2] | -4.69% (inactive) | – |
| CCOP(=O)(OCC)Oc1nc(Cl)c(Cl)cc1Cl | -17.3% (inactive) | – |
| CC(=O)[O-].CC(=O)[O-].O.O.O.[Pb+2] | 14.3% (inactive) | – |
| CN1C(=O)[C@@H](NC(=O)c2cc3ccccc3[nH]2)N=C(c2ccccc2)c2ccccc21 | -0.0239% (inactive) | – |
| Cc1c([N+](=O)[O-])cc2c(c1[N+](=O)[O-])C(C)(C)CC2(C)C | -7.84% (inactive) | – |
| CC(=O)[O-].CC(=O)[O-].CC(=O)[O-].[Sb+3] | -2.21% [at 7.04 µM] (inactive) | – |
| ClCBr | 5.47% [at 78.9 µM] (inactive) | – |
| O.O.O.O=C([O-])[C@H]([O-])[C@@H]([O-])C(=O)[O-].O=C([O-])[C@H]([O-])[C@@H]([O-])C(=O)[O-].[K+].[K+].[Sb+3].[Sb+3] | -14.8% [at 78.9 µM] (inactive) | – |
| Cc1ccn2nc(S(=O)(=O)Nc3c(F)cccc3F)nc2n1 | 1.19% (inactive) | – |
| CC(=O)O.CC(=O)O.CC(=O)O.CC(=O)O.CC(=O)O.CC(=O)O.CC(=O)O.O.O.[Cr].[Cr].[Cr] | 1.46% (inactive) | – |
| CCCC[N+]1(C)CCCC1 (tested in a mixture with another compound) | -0.891% [at 78.9 µM] (inactive) | – |
| CC(=O)[O][Sn]([c]1ccccc1)([c]1ccccc1)[c]1ccccc1 | – | 0.245 µM (active) |
| Nc1c(Cl)c(Cl)c(Cl)c(Cl)c1Cl | -11.1% (inactive) | – |
| Cc1cccc(Cc2cnc[nH]2)c1C | -0.893% (inactive) | – |
| CCCCC(CC)COC(=O)OOC(C)(C)C (centres undefined) | 3.57% (inactive) | – |
| CC(=O)[O-].CC(=O)[O-].CC(=O)[O-].[Cr+3] | -10.3% (inactive) | – |

| SMILES | activity change, negative = cytotoxicity | Potency |
| --- | --- | --- |
| COC(=O)C(C)N(C(=O)c1ccco1)c1c(C)cccc1C (centres undefined) | -0.0423% (inactive) | – |
| OCC(Br)CBr (centres undefined) | 7.78% [at 78.9 µM] (inactive) | – |
| CCCN | -0.257% [at 78.9 µM] (inactive) | – |
| O=C1C[C@@H]2OCC=C3CN4CC[C@]56c7ccccc7N1[C@H]5[C@H]2[C@H]3C[C@H]46 | – | inactive |
| Cc1ccc2cc3c(ccc4ccccc43)c3c2c1CC3 | -1.9% (inactive) | – |
| COP(=S)(OC)Oc1nc(Cl)c(Cl)cc1Cl | -9.21% (inactive) | – |
| CCCCCON=O | -0.505% [at 78.9 µM] (inactive) | – |
| Oc1ccc2[nH]cc(CCCCN3CC=C(c4ccccc4)CC3)c2c1 | -28.9% (inactive) | – |
| CCCCn1cc[n+](C)c1 (tested in a mixture with another compound) | 0.77% (inactive) | – |
| O=[N+]([O-])c1cccc2cccc([N+](=O)[O-])c12 | -6.6% [at 78.9 µM] (inactive) | – |
| COP(=S)(OC)Oc1ccc([N+](=O)[O-])c(C)c1 | -2.43% (inactive) | – |
| CC(O)C(=O)[O][Hg][c]1ccccc1 (centres undefined) | – | 2.45 µM (active) |
| COP(=O)(OC)Oc1ccc([N+](=O)[O-])cc1 | -2.19% (inactive) | – |
| BrCC(Br)(Br)Br | 1.73% [at 78.9 µM] (inactive) | – |
| O=C(N[C@H]1N=C(c2ccccc2F)c2cccc3c2N(CC3)C1=O)c1cc2ccccc2[nH]1 | -27.2% (inactive) | – |
| c1ccc(N=NNc2ccccc2)cc1 | – | inactive |
